D3 antag – antagonists of human D3 dopamine receptor | actives 2.5% (n = 360,000) | max response, negative = inhibition, % | D3R cells, DiscoveRx beta-arrestin luminescence, antagonist mode; hits give low values; in the data active = max response below about -50%; note: % is set by controls: 0 for no effect and ±100 for the full control effect
Target sequence (P35462 whole entry, looked up): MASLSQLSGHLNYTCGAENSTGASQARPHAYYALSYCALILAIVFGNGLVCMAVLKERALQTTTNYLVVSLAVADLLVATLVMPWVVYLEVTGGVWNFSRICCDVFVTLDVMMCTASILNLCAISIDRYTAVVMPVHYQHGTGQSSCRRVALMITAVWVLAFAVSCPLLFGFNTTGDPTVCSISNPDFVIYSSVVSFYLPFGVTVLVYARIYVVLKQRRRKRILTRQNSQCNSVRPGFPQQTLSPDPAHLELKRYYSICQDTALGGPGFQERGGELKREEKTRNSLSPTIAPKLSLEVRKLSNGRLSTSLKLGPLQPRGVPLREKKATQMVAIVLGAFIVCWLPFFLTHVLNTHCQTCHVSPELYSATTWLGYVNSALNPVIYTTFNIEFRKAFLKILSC
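Cells plated overnight at 1500 cells/well, then exposed to library compounds with dopamine controls for 90 minutes at 37 degrees C. DiscoveRx reagent added for 30–60 minutes at room temperature; luminescence read, quantitative HTS format.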
D1 PAM – human D1 dopamine receptor positive modulation; P21728; HEK293 TREx D1 cells, calcium flux, dopamine EC20 potentiation; potentiation, % at 10 µM; actives 0.036% (n = 360,000); in the data active = potentiation above about 30%; note: 0% is about no effect
D3 ag – activates the human D3 dopamine receptor; max activation, %; D3R DiscoveRx beta-arrestin cells, luminescence, 90 min; actives 0.58% (n = 410,000); P35462; AID 652048; in the data active = max activation above about 30%; note: 0% is about no effect
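Agonist mode: compounds and dopamine controls were applied to plated cells for 90 min at 37 degrees C after an overnight attachment at 1500 cells/well. Luminescent read-out followed 30 - 60 minutes at room temperature with DiscoveRx detection reagent.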
D1 agonist – human D1 receptor agonism; activation, % at 2 µM; P21728; actives 1% (n = 360,000); HEK293 T-REx D1 cells, calcium flux, agonist mode; in the data active = activation above about 30%; note: 0% is about no effect
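Agonism was scored from calcium flux recorded over 180 s (1 read/s) after pintool compound addition, following a 10-cycle baseline. Cells were inducible force-coupled HEK293 TREx D1, plated overnight at 30 C and loaded with no-wash calcium dye.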
D1 antag – human D1 dopamine receptor antagonism | actives 3.2% (n = 360,000) | activity change, negative = inhibition, % at 10 µM | HEK293 TREx D1 cells, calcium flux, dopamine EC80; hits give low values | P21728; in the data active = activity change below about -30%; note: % is set by controls: 0 for no effect and ±100 for the full control effect
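Calcium flux readout: force-coupled, inducible Hek293 Trex D1 line, cells induced overnight at 30 C with tetracycline, dye-loaded 30–90 min at RT. Antagonism scored against EC80 dopamine challenge given 180 s after compound.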
* hit, by the source's call; ! = not active in a repeat. Hits are enriched below; roughly 6% of the tested compounds scored in any of these assays.

What do the screens show for `COc1cc2nc(SCC(=O)Nc3ccccc3C)n3nc(CCn4c(C)nc5ccccc54)nc3c2cc1OC`?
D1 PAM: 0.1; D3 ag: -12.5; D1 agonist: -0.7; D1 antag: 6.0

Results for COc1ccc(N2CCN(C3(c4ccccc4)C(=O)c4ccccc4C3=O)CC2)cc1 ?
D1 PAM: -0.8; D3 ag: -16.2; D1 agonist: 4.0; D1 antag: 14.3

Results for CCC(C)c1ccc(NC(=S)NC2CCN(Cc3ccccc3)CC2)cc1 (centres undefined) ?
D3 antag: inconclusive; D1 PAM: -4.8; D3 ag: -13.0; D1 agonist: 21.8; D1 antag: -12.4

Results for COc1ccccc1C(CNC(=O)COc1cc(C)ccc1Cl)N1CCCC1 (centres undefined) ?
D3 antag: 2.0; D1 PAM: -5.0; D3 ag: -13.5; D1 agonist: 1.8; D1 antag: 29.6

Results for COc1ccccc1CNC(=O)c1ccc(CS(=O)(=O)c2ccccc2C)o1 ?
D3 antag: -9.7; D1 PAM: 0.8; D3 ag: 6.1; D1 agonist: 31.2*!; D1 antag: -38.2*!

What do the screens show for `O=C(c1ccccc1F)N1CCCc2ccccc21`?
D3 antag: 5.8; D1 PAM: -1.3; D3 ag: -2.7; D1 agonist: 0.0; D1 antag: 5.5

What do the screens show for `Cc1cc(-c2ccc(C)c(S(=O)(=O)Nc3cccc(CN4CCCC4)c3)c2)on1`?
D3 antag: -14.5; D1 PAM: -10.8; D3 ag: -7.6; D1 agonist: 2.7; D1 antag: -60.7*

Results for Cc1nc2ccc(S(=O)(=O)NC(C(=O)NCc3ccc(Cl)cc3)C(C)C)cc2s1 (centres undefined) ?
D1 PAM: -1.9; D3 ag: 8.2; D1 agonist: -0.1; D1 antag: 2.5

What do the screens show for `Cc1cc2c(n1-c1ccc(C(=O)NCC(C)c3ccccc3)cc1)CCCC2` (centres undefined)?
D1 PAM: -1.1; D3 ag: 2.9; D1 agonist: 0.3; D1 antag: 3.7

What do the screens show for `O=C(O)CCC(=O)NNC(=O)c1cccc(Br)c1`?
D3 antag: -23.8; D1 PAM: -3.4; D3 ag: 3.2; D1 agonist: 1.4; D1 antag: 5.3

What do the screens show for `O=C(CS(=O)CC(=O)N(CC(=O)NC1CCCC1)C1CCCCC1)Nc1ccc(F)cc1` (centres undefined)?
D3 antag: 51.8; D1 PAM: -0.2; D3 ag: 1.3; D1 agonist: -0.7; D1 antag: -19.2

Results for Cc1ccc(C)c(S(=O)(=O)N2CCN(C(=O)CCc3c[nH]c4ccccc34)CC2)c1 ?
D3 antag: 6.9; D1 PAM: -4.9; D3 ag: -2.8; D1 agonist: 1.1; D1 antag: -34.7*

How did Cc1cccc(C)c1NC(=O)CN1CCC(Cc2ccccc2)CC1 do in these assays?
D3 antag: -69.3*; D3 ag: -8.6

What do the screens show for `CCCCC1CCC(C(=O)N2CC(=O)Nc3ccc(Br)cc3C2c2ccc(F)cc2)CC1` (centres undefined)?
D1 PAM: 1.5; D3 ag: -17.6; D1 agonist: 8.2; D1 antag: 0.8

Results for COc1ccc(CN2CCC(CNC(=O)NC3CCCCC3)CC2)cc1 ?
D3 antag: -54.3*; D1 PAM: -3.1; D3 ag: 1.7; D1 agonist: 2.2; D1 antag: 26.6

How did COc1ccc(CNC(C)CCc2ccccc2)cc1 (centres undefined) do in these assays?
D3 antag: -55.2*; D1 PAM: -0.7; D3 ag: 0.8; D1 agonist: 17.3; D1 antag: 1.0

How did COc1cccc(C(=O)Nc2ccc3nc(SCC(=O)N(C)c4ccccc4)sc3c2)c1 do in these assays?
D1 PAM: -0.3; D3 ag: 0.8; D1 agonist: 5.6; D1 antag: -13.5

Results for CCCCS(=O)CC(O)CSc1nc(-c2ccc(OC)cc2)cc(-c2ccccc2)c1C#N (centres undefined) ?
D1 PAM: -1.0; D3 ag: 3.0; D1 agonist: 9.9; D1 antag: 11.4

What do the screens show for `Cc1ccc(N(C)S(=O)(=O)c2nnc(NC(=O)C3CCCCC3)s2)cc1`?
D1 PAM: 1.3; D3 ag: 3.7; D1 agonist: 1.5; D1 antag: -10.2

What do the screens show for `CC1CCN(CCCCOc2ccc(Cl)cc2)CC1`?
D3 antag: -23.6; D1 PAM: -6.8; D3 ag: -13.1; D1 agonist: 5.3; D1 antag: -16.8

What do the screens show for `COc1ccc(OCC(=O)NCC(c2ccc(Cl)cc2)N2CCCCC2)cc1` (centres undefined)?
D1 PAM: -0.3; D3 ag: -18.0; D1 agonist: 1.0; D1 antag: 12.4

What do the screens show for `CCCc1cc(N2CCN(c3ccccc3)CC2)n2cnnc2n1`?
D1 PAM: -1.8; D3 ag: -2.4; D1 agonist: 2.8; D1 antag: 3.5

Results for COC(=O)c1ccccc1NC(=O)CN1CCOCC1 ?
D3 antag: 7.5; D1 PAM: -0.9; D3 ag: 0.6; D1 agonist: 1.9; D1 antag: 0.6

Results for COc1ccc(CN2CCC(Oc3cc(C(=O)NC4CC4)ccc3OC)CC2)c(O)c1 ?
D3 antag: 5.8; D1 PAM: -15.3; D3 ag: 4.0; D1 agonist: 3.9; D1 antag: -76.9*

How did O=C(COc1ccccc1F)Nc1ccccc1OCc1cc(=O)n2ccccc2n1 do in these assays?
D1 PAM: -0.8; D3 ag: 1.9; D1 agonist: 0.8; D1 antag: -29.7

Results for CC1CCCN(CCOCCOc2ccc(Br)cc2Cl)C1 (centres undefined) ?
D3 antag: -82.5*; D1 PAM: -9.6; D3 ag: 0.2; D1 agonist: 26.2; D1 antag: -32.1*

What do the screens show for `Cc1ccc(S(=O)(=O)N(C)C)cc1NC(=O)C(C)N(C)CCOc1ccc(Cl)cc1` (centres undefined)?
D3 antag: -9.8; D3 ag: -5.4; D1 agonist: 30.1*; D1 antag: -18.7

Results for Cc1oc2c(c1C(=O)c1ccccc1)C(=O)C(=O)c1ccccc1-2 ?
D3 antag: inconclusive; D1 PAM: 4.1; D3 ag: -9.5; D1 agonist: 4.8; D1 antag: 2.7

What do the screens show for `CCOc1ccc(NC(=O)c2ccc3c(=O)n4nc(Nc5ccccc5C)sc4nc3c2)cc1`?
D1 PAM: 0.3; D3 ag: -1.2; D1 agonist: 1.9; D1 antag: -7.4

Results for Cc1cc(OCC(=O)Nc2ccncc2)ccc1Cl ?
D3 antag: -8.6; D1 PAM: -2.8; D3 ag: 1.1; D1 agonist: 19.6; D1 antag: -38.5*

What do the screens show for `CC(=O)N=c1sc(S(N)(=O)=O)nn1C`?
D3 antag: -121.2*; D1 PAM: -3.5; D3 ag: -91.3; D1 agonist: 1.7; D1 antag: 13.6

How did CCCCSc1nnc2n(-c3cccc(C)c3)c(=O)c3c4c(sc3n12)CCCC4 do in these assays?
D1 PAM: -2.6; D3 ag: -10.0; D1 agonist: 1.9; D1 antag: -25.2

Bioassay records deposited in PubChem BioAssay by National Center for Advancing Translational Sciences (NCATS).
